Most compounds without a hit are left out; they make up all but 2.3% or so of the library.
M1 PAM parental = nonselective activator or artifact in parental CHO-K1 calcium assay | ATP EC20, Fluo-8 calcium fluorescence; 0% at ATP EC20, 100% at ATP max | activation, % at 3 µM | 360,000 tested, 0.02% active;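 active = activation above the run cutoff, the mean activation of all test compounds plus 3 SD, cut at about 40% in these data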;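 also: peak over basal fluorescence ratio in a 140 s read after ATP addition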
M1 PAM = potentiates human M1 receptor response to acetylcholine. P11229. CHO-K1 hM1, Fluo-8 calcium fluorescence, ACh EC20; 0% = ACh EC20, 100% = maximal ACh. activation, % at 3 µM. 360,000 tested, 0.088% active. AID 588819; in the data active = activation above about 19%, passing the limit was not always enough
Target sequence (P11229 whole entry, looked up): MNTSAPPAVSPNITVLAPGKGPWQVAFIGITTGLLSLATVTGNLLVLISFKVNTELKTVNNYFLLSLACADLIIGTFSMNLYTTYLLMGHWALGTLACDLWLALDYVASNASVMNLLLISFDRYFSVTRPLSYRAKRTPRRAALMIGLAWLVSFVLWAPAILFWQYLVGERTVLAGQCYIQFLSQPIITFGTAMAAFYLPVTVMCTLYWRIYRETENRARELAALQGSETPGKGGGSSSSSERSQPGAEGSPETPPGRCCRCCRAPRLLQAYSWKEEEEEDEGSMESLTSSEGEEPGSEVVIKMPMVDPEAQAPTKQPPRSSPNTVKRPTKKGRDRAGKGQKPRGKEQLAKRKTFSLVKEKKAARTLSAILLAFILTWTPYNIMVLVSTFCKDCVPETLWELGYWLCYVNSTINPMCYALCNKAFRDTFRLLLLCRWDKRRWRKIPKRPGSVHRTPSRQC
CHO-K1 Ca antag = nonselective inhibitor or artifact in parental CHO-K1 cells; ATP-induced calcium, Fluo-8 fluorescence; inhibition, % at 3 µM; 360,000 tested, 0.6% active;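 active = inhibition above a per-plate cutoff, the plate's mean sample inhibition plus 3 SD, cut at about 24% in these data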
M1 ag parental = M1 agonist counterscreen hit in parental CHO-K1 cells | 360,000 tested, 0.48% active | Fluo-8 calcium fluorescence; scaled to maximal ATP response, vehicle zero | AID 602248 | activation, % at 3 µM; in the data active = activation above about 15%;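 also: untransfected CHO-K1 host cells lacking M1 receptor as counterscreen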
M1 antag = antagonists of human M1 muscarinic receptor; P11229; CHO-K1 hM1, Fluo-8 calcium fluorescence, ACh EC80 antagonist; 360,000 tested, 1.3% active; inhibition, % at 3 µM;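 active = percent inhibition above its own plate's cutoff, namely the mean of that plate's compound wells plus 3 SD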;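 also: peak over basal fluorescence ratio during 140 s after agonist addition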
CHRM1 agonist = agonists of human M1 muscarinic receptor; activation, % at 3 µM; P11229; 360,000 tested, 0.33% active; CHO-K1 hM1, Fluo-8 calcium fluorescence, agonist mode; 0% DMSO, 100% acetylcholine EC100; AID 588814;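 active = activation above the run's mean compound activation plus 3 SD, cut at about 16% in these data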;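 also: peak over basal fluorescence ratio within a 140 s kinetic read after compound addition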
Of the large screens only hits and unclear results are named; the others gave an inactive call.

Cc1ccc(S(=O)(=O)N2CCOCC2)cc1NC(=O)COC(=O)CCc1c[nH]c2ccccc12	none
Cc1ccc(-c2nc(CSCC(=O)N3CCN(c4ccccn4)CC3)c(C)o2)cc1	M1 antag 33
CC(=O)Nc1ccc(/C=N/N2C(=O)NC(C)(c3ccc(OC(F)F)cc3)C2=O)cc1 (centres undefined)	CHRM1 agonist 27
COc1cccc(-c2c(C(=O)N/N=C(\C)c3ccc(Cl)s3)nnn2-c2nonc2N)c1	CHRM1 agonist 22.2
O=C(O)CN1C(=O)/C(=C/C=C/c2ccccc2)SC1=S	CHO-K1 Ca antag 31.3
COc1ccc(NC(=O)CSCC(=O)N2c3ccccc3CCc3ccccc32)cc1	M1 ag parental 19
CCN(CC(=O)Nc1c(F)cccc1F)C(=O)c1cccc(S(=O)(=O)N2CCCc3ccccc32)c1	none
CCOc1ccc(C(C)NC(=S)NCc2ccc(F)cc2)cc1 (centres undefined)	M1 ag parental 23
COc1cccc2cc(C(=O)NCc3ccccc3Cl)c(=O)oc12	M1 ag parental 15.4
N#C/C(=C\c1ccc(O)c([N+](=O)[O-])c1)c1nc2ccccc2s1	CHO-K1 Ca antag 29.1
Cc1ccccc1-c1nc(NC(C)C)nc2ccsc12	none
CC(C)(C)c1nc(NCCO)c2nnn(Cc3ccccc3)c2n1	none
CN(C)CCC(c1ccccc1)c1ccccn1 (centres undefined)	none
Cc1ccc(-c2cc(C(=O)N/N=C/c3c(C)nn(C)c3C)c3ccccc3n2)c(C)c1	CHO-K1 Ca antag 24.5
Cc1ccccc1C1c2[nH]c3ccccc3c2CCN1Cc1cccn1-c1ncccn1 (centres undefined)	M1 antag 66
C[C@H](CO)N1C[C@H](C)[C@@H](CN(C)C(=O)Nc2ccc3c(c2)OCO3)Oc2c(NC(=O)Nc3ccc4c(c3)OCO4)cccc2C1=O	M1 antag 36
CC(CC(F)(F)F)N1CCC(n2nccc2NC(=O)CCCc2ccccc2)CC1 (centres undefined)	none
CCCCN(C(=O)C1CCCC1)c1c(N)n(CC(C)C)c(=O)[nH]c1=O	M1 PAM 29.9
CCC(O)c1cc2c(cc1NC(=O)c1ccc(C)cc1)OCCO2 (centres undefined)	M1 antag 26
Cc1c(Br)c([N+](=O)[O-])nn1CCCC(=O)Nc1c(C)n(C)n(-c2ccccc2)c1=O	M1 antag 82.2
CCN1CCN(c2ccc(NC(=O)c3ccccc3F)cc2Cl)CC1	M1 antag 84
C[N+]1(CC(O)c2ccccc2)CCCCCC1 (centres undefined)	none
CCCC#Cc1cnc2c(c1)C(=O)N([C@H](C)CO)C[C@H](C)[C@@H](CN(C)C(=O)CCN1CCCCC1)O2	M1 antag 45.4
Cc1nc(N2CCN(S(=O)(=O)c3ccccc3C#N)CC2)c2c(-c3ccccc3)csc2n1	none
CCOc1ccccc1OCCCC(=O)N1CCN(S(=O)(=O)c2cc(F)ccc2F)CC1	CHO-K1 Ca antag 28.4
CCN1CCN(c2ncc(C(=O)Nc3cc(Cl)c(OC)cc3OC)c3ccccc23)CC1	M1 antag 34
CC(CN(C)C)CN1c2ccccc2Sc2ccccc21 (centres undefined)	M1 antag 100.5
CN(C1CCCCC1)S(=O)(=O)c1ccc(S(=O)(=O)N2CCCC2)cc1	M1 antag 32.4
CN1CCN(S(=O)(=O)c2ccc(NC(=O)Cc3ccc([N+](=O)[O-])cc3)cc2)CC1	none
CCN(CC)S(=O)(=O)c1cccc(NC(=S)NC(=O)/C=C/c2ccc(S(=O)(=O)N3CCOCC3)cc2)c1	CHO-K1 Ca antag 27
CN(C)C(=O)c1cc(C(=O)c2ccc(F)cc2C(F)(F)F)c[nH]1	none
COc1ccc(OCCN2CCC(C(=O)NC(c3ccsc3)c3ccccc3C)CC2)cc1 (centres undefined)	none
COc1ccc(Cl)cc1CN1C(=O)C(Cc2ccccc2)ON=C1C (centres undefined)	none
CCOC(=O)[C@@H]1[C@H]2COc3ccccc3[C@@H]2N2C(=O)N(c3ccc(Cl)cc3)C(=O)[C@]12C	none
Fc1cc(Br)ccc1COc1ccc(-c2nnco2)cc1	none
OCCN(Cc1ccccn1)Cc1ccccn1	M1 antag 72
CCN(CC)CCCNc1ncnc2scc(-c3ccc(F)cc3)c12	M1 antag 34
CCCCCCC(C)OC(=O)Nc1cccc2ccccc12 (centres undefined)	none
O=C(CSc1nnc(Cn2nnc3ccccc32)o1)N(Cc1ccc(Cl)cc1)c1ccccc1	M1 antag 20
COc1cccc2cc(C(=O)NCc3ccccc3Br)c(=O)oc12	none
CC(C)(C)OC(=O)NCc1ccc(CNC(=O)c2[nH]cnc2C(=O)NCC(=O)OCc2ccccc2)cc1	M1 antag 43.5
Cc1ccc(NS(=O)(=O)c2ccc(NC(=O)c3ccccc3C(=O)O)cc2)cc1C	none
CC(=O)c1cccc(NC(=O)COC(=O)CCC(=O)c2cccs2)c1	none
Cc1cc(C)nc(NN2C(=O)/C(=C/c3ccccc3)SC2=S)n1	none
O=C(Cn1c(C(F)(F)F)nc2ccccc21)N/N=C/c1ccco1	M1 ag parental 17.4
N#CCCN1CCN(CCC#N)c2ccccc21	none
O=C(O)c1ccc(COc2ccc3ccccc3c2/C=C2/NC(=O)N(c3ccccc3)C2=O)cc1	none
CC1(C)NC(=O)N(CC(O)COc2cc3ccccc3cc2C(=O)N2CCCCC2)C1=O (centres undefined)	none
COc1ccccc1COc1cccn2c(N(C)C(=O)CCC3CCCC3)c(C)nc12	none
CC(OC(=O)CCN1C(=O)C2CC=CCC2C1=O)C(=O)Nc1ccc(F)cc1 (centres undefined)	none
O=c1ccc(-c2ccc(S(=O)(=O)NCC3CCN(Cc4ccccc4F)CC3)s2)n[nH]1	M1 antag 92.6
O=C(NCc1ccccc1)c1ccc(S(=O)(=O)NCc2ccco2)cc1	none
O=C(c1ccco1)N1CCCC(c2nc3c(nnn3Cc3ccc(F)cc3)c(=O)[nH]2)C1 (centres undefined)	none
Cc1oc2cc3oc(=O)c(CCC(=O)NCCCN4CCOCC4)c(C)c3cc2c1C	none
O=C(NNC(=O)c1ccccc1F)c1cccc(S(=O)(=O)N2CCc3ccccc32)c1	M1 antag 38
CCC(=O)N/N=C/c1ccc(-c2ccc([N+](=O)[O-])cc2)o1	none
Cc1ccc(C(=O)N(C)c2ccc(OCC(=O)N3c4ccc(C)cc4C4CN(C)CCC43)cc2)cc1 (centres undefined)	M1 antag 23
CC1=C(C(=O)Nc2ccccc2)C(c2ccco2)C(C#N)=C(SCC(=O)Nc2cccc(C)c2C)N1 (centres undefined)	none
CCCCCCCCCCOC(=O)Cn1c(COc2ccc(Cl)cc2)[n+](C)c2ccccc21	M1 antag 43.0

Screening data (PubChem BioAssay)
